Assay results: ChEMBL document CHEMBL1157539, “Thousands of chemical starting points for antimalarial lead identification” (Nature, 2010)

Tests used:
Format in all cases: functional
[1] = system: Plasmodium falciparum; test: GSK_TCMDC: Inhibition of Plasmodium falciparum 3D7 in whole red blood cells, using parasite LDH activity as an index of growth. Test compounds present at 2uM
[2] = system: Plasmodium falciparum; test: GSK_TCMDC: Inhibition of Plasmodium falciparum Dd2 in whole red blood cells, using parasite LDH activity as an index of growth. Test compounds present at 2uM
[3] = system: HepG2; test: GSK_TCMDC: Percent inhibition of human HepG2 cell line. Test compounds present at 10uM.

SMILES	Inhibition [1] [%]	Inhibition [2] [%]	Inhibition [3] [%]
CCC1CN2CCc3c([nH]c4ccccc34)C2CC1CC1=NCCc2c1[nH]c1ccccc21.Cl (stereo not drawn)	100	47	20
CC1Cc2ccccc2N1S(=O)(=O)c1cc(OCC(F)(F)F)ccc1OCC(F)(F)F (stereo not drawn)	96	95	10
Cl.N=C(N)c1cc(Cl)cc(NC(=O)Nc2cc(Cl)cc(C(=N)N)c2)c1	92	92	4
CC(C)(C)CC(C)(C)c1ccc(O)c(C(=O)Nc2ccc([N+](=O)[O-])cc2)c1	97	99	80
CCOc1ccc(Cc2c(C)nc3nc(N)nc(N)c3c2C)cc1.Cl	91	7	63
CN(Cc1ccc(NC(=O)NC2CCN(C(=O)/C=C/c3ccc(Cl)c(Cl)c3)CC2)cc1)C1CCOCC1	96	14	9
Cc1[nH]c(C)c(-c2ccc(-c3ccc(C#N)cc3)nc2)c(=O)c1Br	97	87	5
Cc1[nH]c(C)c(-c2ccc(CCc3ccc(F)cc3F)cc2)c(=O)c1Br	97	98	0
Cc1nnc(Sc2ncnc3scc(-c4ccc(F)cc4)c23)s1	99	50	13
Nc1nc2ccc(S(=O)(=O)Nc3ccc(C(=O)N[C@@H](CCC(=O)O)C(=O)O)c(F)c3)cc2c(=O)[nH]1	97	16	37
CNCCNCc1ccc(-c2ccc(-c3nc4cc(F)ccc4[nH]3)cc2)cc1.O=C(O)C(F)(F)F	98	97	30
